Measurements: PubChem BioAssay (Tox21)
Results filed as inconclusive are left out. The source made the active and inactive calls. Unless noted, the call rests on the fitted dose curve; in most records, active means well fitted curve in the direction sought with a large enough effect in the repeat runs; inconclusive means weak or mixed curves; inactive means no such curve, though single readings can be large; an effect the other way counts as inactive or inconclusive.

Legend:
[1] = qHTS assay to test for compound auto fluorescence at 535 nm (green) in HEK293 cells (AID 720680)
[2] = qHTS assay to test for compound auto fluorescence at 460 nm (blue) in HEK293 cell free culture (AID 720681)
Procedure, shortened: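 Compounds were added to cell-free DMEM with 10% FBS and fluorescence read directly. The blue channel used 405 nm excitation and 460 nm emission, with triamterene as the reference fluorophore.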

[3] = qHTS assay to test for compound auto fluorescence at 535 nm (green) in HEK293 cell free culture (AID 720682)
Procedure, shortened: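 Measurement is a direct plate read of green fluorescence (485 nm in, 535 nm out) after compound addition to serum-supplemented DMEM lacking cells, with fluorescein used to express intensities.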

[4] = qHTS assay to test for compound auto fluorescence at 590 nm (red) in HEK293 cell free culture (AID 720683)
Procedure, shortened: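 Cell-free wells of DMEM with 10% FBS received compound, and intrinsic fluorescence was read at excitation/emission 540/590 nm. Values expressed as equivalence to Rose Bengal sodium.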

[5] = qHTS assay to test for compound auto fluorescence at 590 nm (red) in HepG2 cell free culture (AID 720684)
Procedure, shortened: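 Auto fluorescence equivalency versus Rose Bengal sodium, red channel Ex/Em 540/590 nm; compounds in cell-free MEM/10% FBS; DMSO vehicle control.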

[6] = qHTS assay to test for compound auto fluorescence at 460 nm (blue) in HepG2 cell free culture (AID 720685)
Procedure, shortened: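 Cell-free plates of MEM plus 10% FBS received 23 nL compound or DMSO vehicle; blue-channel (405/460 nm) intensity scored against triamterene as reference fluorophore.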

[7] = qHTS assay to test for compound auto fluorescence at 535 nm (green) in HepG2 cell free culture (AID 720686)
[8] = qHTS assay to test for compound auto fluorescence at 460 nm (blue) in HepG2 cells (AID 720687)
Procedure, shortened: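 HepG2 cells in MEM with 10% FBS, attached overnight at 37 C, were exposed to compound or DMSO for 1 hr at 37 C, 5% CO2. Blue fluorescence was read at 405/460 nm, with triamterene as reference fluorophore.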

[9] = target: Glucocorticoid receptor (Homo sapiens) (UniProt P04150); test: qHTS assay to identify small molecule agonists of the glucocorticoid receptor (GR) signaling pathway (AID 720691; active means well fitted activation curve with a large enough effect in the signal ratio in the repeat runs, not every such curve was filed as active; the % refers to the signal ratio)
Glucocorticoid receptor (Homo sapiens), sequence (P04150 whole entry, looked up): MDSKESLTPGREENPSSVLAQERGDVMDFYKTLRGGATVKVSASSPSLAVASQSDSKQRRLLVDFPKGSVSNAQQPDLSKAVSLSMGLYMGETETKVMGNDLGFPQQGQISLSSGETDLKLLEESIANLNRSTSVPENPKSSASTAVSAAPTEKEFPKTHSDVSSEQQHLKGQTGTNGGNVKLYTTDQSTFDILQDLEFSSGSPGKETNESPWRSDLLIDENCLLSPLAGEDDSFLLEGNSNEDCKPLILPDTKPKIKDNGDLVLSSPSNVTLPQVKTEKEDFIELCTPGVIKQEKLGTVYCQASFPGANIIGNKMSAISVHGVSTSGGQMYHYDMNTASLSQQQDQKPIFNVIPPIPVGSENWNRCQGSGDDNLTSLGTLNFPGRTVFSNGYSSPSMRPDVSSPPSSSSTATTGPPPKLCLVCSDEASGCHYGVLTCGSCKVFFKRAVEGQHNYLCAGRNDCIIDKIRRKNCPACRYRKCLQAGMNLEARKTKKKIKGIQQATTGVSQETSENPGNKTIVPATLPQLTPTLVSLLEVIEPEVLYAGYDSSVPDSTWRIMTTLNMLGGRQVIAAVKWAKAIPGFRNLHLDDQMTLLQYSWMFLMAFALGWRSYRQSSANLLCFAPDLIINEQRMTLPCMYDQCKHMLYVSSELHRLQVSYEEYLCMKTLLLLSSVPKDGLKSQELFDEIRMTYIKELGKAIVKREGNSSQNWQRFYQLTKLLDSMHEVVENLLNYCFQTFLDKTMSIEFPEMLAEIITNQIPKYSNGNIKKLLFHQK
Procedure, shortened: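 Agonist-mode qHTS in HeLa cells stably expressing a glucocorticoid-response-element beta-lactamase reporter. Fluorescence intensity read with FRET substrate (2 h, room temperature) after 18 h compound treatment at 37 C.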

[10] = qHTS assay to identify small molecule antagonists of the glucocorticoid receptor (GR) signaling pathway - cell viability counter screen (AID 720693); further: nearly all actives have a fitted effect of over 55% in size
[11] = qHTS assay for identifying genotoxic compounds that show differential cytotoxicity against isogenic chicken DT40 cell lines with known DNA damage response pathways - wild type cell line (AID 743012); further: nearly all actives have a fitted effect of over 60% in size; further: potency means the concentration at half of the fitted maximal effect
Procedure, shortened: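 Viability by ATP luminescence (CellTiter-Glo, 30 min RT) after 40 h compound treatment at 37 C/5% CO2, using 300 parental DNA repair-proficient DT40 cells per well.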

[12] = qHTS assay for identifying genotoxic compounds that show differential cytotoxicity against isogenic chicken DT40 cell lines with known DNA damage response pathways - Rad54/Ku70 mutant cell line (AID 743015); further: nearly all actives have a fitted effect of over 60% in size; further: potency means the concentration at half of the fitted maximal effect
[13] = target: Androgen receptor (Homo sapiens) (UniProt P10275); test: qHTS assay to identify small molecule agonists of the androgen receptor (AR) signaling pathway using the MDA cell line (AID 743040; further: nearly all actives have a fitted effect of over 20% in size)
Androgen receptor (Homo sapiens), sequence (P10275 whole entry, looked up): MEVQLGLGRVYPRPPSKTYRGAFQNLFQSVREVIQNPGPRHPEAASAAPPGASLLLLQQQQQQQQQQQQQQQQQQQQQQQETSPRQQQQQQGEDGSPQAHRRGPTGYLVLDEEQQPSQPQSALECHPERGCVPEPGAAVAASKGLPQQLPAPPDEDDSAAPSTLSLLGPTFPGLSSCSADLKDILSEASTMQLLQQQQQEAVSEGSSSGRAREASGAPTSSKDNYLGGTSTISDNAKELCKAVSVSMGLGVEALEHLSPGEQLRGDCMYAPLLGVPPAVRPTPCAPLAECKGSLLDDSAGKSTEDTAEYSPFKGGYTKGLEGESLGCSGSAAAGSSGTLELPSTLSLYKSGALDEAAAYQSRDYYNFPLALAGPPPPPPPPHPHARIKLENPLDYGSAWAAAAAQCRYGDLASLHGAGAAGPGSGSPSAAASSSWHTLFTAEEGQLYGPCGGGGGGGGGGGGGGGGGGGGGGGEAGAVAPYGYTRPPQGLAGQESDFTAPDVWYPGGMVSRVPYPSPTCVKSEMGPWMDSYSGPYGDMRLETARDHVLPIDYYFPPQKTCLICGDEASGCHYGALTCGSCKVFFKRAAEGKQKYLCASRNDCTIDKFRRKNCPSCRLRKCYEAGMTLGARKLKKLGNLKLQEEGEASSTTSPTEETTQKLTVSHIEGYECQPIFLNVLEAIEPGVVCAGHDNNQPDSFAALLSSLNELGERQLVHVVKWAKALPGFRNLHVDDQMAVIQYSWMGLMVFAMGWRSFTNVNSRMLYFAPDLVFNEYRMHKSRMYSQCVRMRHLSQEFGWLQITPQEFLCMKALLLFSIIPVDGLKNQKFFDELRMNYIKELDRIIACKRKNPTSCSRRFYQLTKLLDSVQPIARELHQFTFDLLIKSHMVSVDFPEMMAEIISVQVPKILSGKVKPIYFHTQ
Procedure, shortened: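 Testing was done with the MDA-kb2 AR-luc line, a human breast carcinoma stably transfected with MMTV-luciferase containing AR and GR response elements. Cells were exposed 16 h at 37C before ONE-Glo luminescence detection.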

[14] = qHTS assay to identify small molecule antagonists of the androgen receptor (AR) signaling pathway using the MDA cell line - cell viability counter screen (AID 743041; further: nearly all actives have a fitted effect of over 45% in size)
Procedure, shortened: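 Compound exposure lasted 16 h at 37C in MDA-kb2 AR-luc cells stimulated with R1881. Protease-based CellTiter-Fluor reagent was applied for the final 30 min and fluorescence measured.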

[15] = target: Androgen receptor (Homo sapiens) (UniProt P10275); test: qHTS assay to identify small molecule antagonists of the androgen receptor (AR) signaling pathway using the MDA cell line (AID 743042; further: nearly all actives have a fitted effect of over 55% in size)
Procedure, shortened: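 MDA-kb2 breast carcinoma cells carrying MMTV-luciferase (AR/GR responsive) were co-treated with compounds and the agonist R1881 for 16 h at 37C. Inhibition read as ONE-Glo luminescence; CellTiter-Fluor fluorescence measured in parallel for cytotoxicity.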

[16] = target: Glucocorticoid receptor (Homo sapiens) (UniProt P04150); test: qHTS assay to identify small molecule antagonists of the glucocorticoid receptor (GR) signaling pathway (AID 720692; active means well fitted inhibition curve with a large enough effect in the signal ratio in the repeat runs, not every such curve was filed as active; the % refers to the signal ratio)
Procedure, shortened: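 Inhibition of dexamethasone-driven (5 nM final) beta-lactamase expression was measured in GRE-reporter HeLa cells over 18 h at 37C. Fluorescence was read after 2 h with the B/G FRET substrate at room temperature.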

[17] = qHTS assay for identifying genotoxic compounds that show differential cytotoxicity against isogenic chicken DT40 cell lines with known DNA damage response pathways - Rev3 mutant cell line (AID 743014); further: nearly all actives have a fitted effect of over 55% in size; further: potency means the concentration at half of the fitted maximal effect
[18] = qHTS assay to identify small molecule antagonists of the androgen receptor (AR) signaling pathway - cell viability counter screen (AID 743033; further: nearly all actives have a fitted effect of over 45% in size)
[19] = target: Androgen receptor (Homo sapiens) (UniProt P10275); test: qHTS assay to identify small molecule agonists of the androgen receptor (AR) signaling pathway (AID 743036; active means well fitted activation curve with a large enough effect in the signal ratio in the repeat runs, with a control signal flat, not every such curve was filed as active; the % refers to the signal ratio)
Procedure, shortened: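 Beta-lactamase under UAS control, stably integrated in HEK293 GripTite cells, reports receptor activation. After 16 h compound treatment, cells received FRET substrate for 2 h at room temperature before fluorescence reading.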

Measured: Potency

O=[N+]([O-])c1cc[n+]([O-])cc1
active: [11] 15.4 µM
not listed: [16] | [17] | [18] | [19]
inactive: all other assays above

CC1=CC(=O)/C(=C(/C)O)C(=O)O1
not listed: [13] | [15] | [19]
inactive: all other assays above

Oc1ccc(C(O)CNCCCCCCNCC(O)c2ccc(O)c(O)c2)cc1O (stereo unspecified)
active: [11] 26.6 µM
not listed: [12] | [13] | [14] | [15] | [17] | [19]
inactive: all other assays above

O=C(CC(=O)c1ccccc1)c1ccccc1
active: [11] 36.9 µM | [17] 26.2 µM | [12] 23.3 µM
not listed: [13] | [15] | [16] | [19]
inactive: all other assays above

Cc1ccc(C(N)=O)cc1N
not listed: [12] | [13] | [15] | [16] | [19]
inactive: all other assays above

CN(C)C/C=C(/c1ccc(Br)cc1)c1cccnc1
active: [11] 29.8 µM
not listed: [12] | [13] | [15] | [17] | [19]
inactive: all other assays above

O=C(CCN1CCN2CCCC2C1)N1c2ccccc2Sc2ccc(Cl)cc21 (stereo unspecified)
active: [11] 10.6 µM | [17] 11.9 µM | [12] 23.7 µM
not listed: [10]
inactive: all other assays above

CC(C)=CCCC(C)CC=O (stereo unspecified)
not listed: [13] | [15] | [16] | [19]
inactive: all other assays above

C=CCCCCCC
not listed: [13] | [15] | [16] | [19]
inactive: all other assays above

CCCCCCCCN(C)C
not listed: [13] | [15] | [17] | [19]
inactive: all other assays above

O=C(O)Cn1c(C(=O)Nc2nc(-c3ccccc3Cl)cs2)cc2ccccc21
not listed: [13] | [15] | [17] | [19]
inactive: all other assays above

N#Cc1cc2ccccc2c2ccccc12
not listed: [11] | [13] | [15] | [17] | [18] | [19]
inactive: all other assays above

CC(CN)CCCN (stereo unspecified)
not listed: [10] | [13] | [15] | [19]
inactive: all other assays above

CC(=O)OC/C=C/c1ccccc1
not listed: [13] | [15] | [19]
inactive: all other assays above

CNS(=O)(=O)Cc1ccc2[nH]cc(CCN(C)C)c2c1
not listed: [13] | [15] | [16] | [18] | [19]
inactive: all other assays above

Oc1ccc2c(c1)OCO2
active: [11] 54 µM
not listed: [12] | [13] | [15] | [16] | [17] | [19]
inactive: all other assays above

CCOC(=S)SSC(=S)OCC
not listed: [13] | [15] | [17] | [19]
inactive: all other assays above
